A selection: hits, their analogues and other compounds. The true share with any hit is near 21%.
Cycloheximide cs = counter-screen hit for Shiga toxin inhibitors, cycloheximide; cell reporter, cycloheximide protein synthesis inhibition counterscreen; max response, %; 300,000 tested, 12% active; AID 2314; in the data active = max response mostly above about 13%, no sharp cut-off; inactive = mostly below about 14%; note: read at 38.3 µM for the half of the compounds with a filed dose; 0% is about no effect
Pf growth 96h = P. falciparum growth inhibition at 96 hours; P. falciparum luciferase reporter growth, 96 h; Potency, µM (highest dose often 28.7 µM), inactives show at the top dose activity change, negative = inhibition, actives largely listed as inhibitors; 320,000 tested, 6.9% active; note: potency is the fitted concentration of half-maximal effect; % is set by controls: 0 for no effect and ±100 for the full control effect
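P. falciparum expressing integrated firefly luciferase grown in erythrocytes (2% hematocrit, 0.05% parasitemia final) with compounds for 96 hours at 37 C, 5% CO2. Growth inhibition read as loss of luminescence after adding luciferase detection reagent.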
Shiga toxin inh = inhibitors of Shiga toxin in Vero cells. Vero cells, Shiga toxin protein synthesis inhibition reporter. inhibition, % at 38.7 µM. 290,000 tested, 9.2% active. AID 2315; in the data active = inhibition mostly above about 28%, no sharp cut-off; inactive = mostly below about 43%; note: 0% is about no effect
Sm TGR inh = inhibitors of Schistosoma mansoni thioredoxin glutathione reductase | Q962Y6 | purified TGR, DTNB reduction, TNB absorbance 405 nm | Potency, µM (doses to about 114 µM), inactives show at the highest dose activity change, negative = inhibition, most hits filed as inhibitors | 360,000 tested, 3% active; note: potency is the fitted concentration of half-maximal effect; % is set by controls: 0 for no effect and ±100 for the full control effect; nearly all actives have a fitted effect of over 60% in size
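First, TGR (20 nM dispensed) and NADPH were mixed with compound. Second, a 15 min room-temperature incubation followed. Third, further NADPH and then DTNB were added to start the reaction. Finally, TNB absorbance was monitored kinetically.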
Pf growth 48h = P. falciparum growth inhibition at 48 hours (one generation). P. falciparum luciferase growth in erythrocytes, 48 h. Potency, µM (highest dose often 28.7 µM), without a hit: top-dose activity change, negative = inhibition, most hits filed as inhibitors. 310,000 tested, 5.9% active; note: potency is the fitted concentration of half-maximal effect; % is set by controls: 0 for no effect and ±100 for the full control effect
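In quantitative HTS format, infected erythrocytes bearing luciferase-reporter parasites were treated for a single generation at 37 C. Luminescence after adding detection reagent served as the growth measure.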
NS1 function inh = influenza NS1 inhibition | Potency, µM (doses to about 46.1 µM), for inactives: top-dose activity, positive = more growth | 270,000 tested, 0.4% active; calls by dose curve; note: potency is the fitted concentration of half-maximal effect; actives are rising curves; nearly all actives have a fitted effect of over 50% in size
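OD600 was taken as the measure of yeast growth restored by compound in an NS1-expressing S. cerevisiae strain. Cells had been washed out of glucose medium and diluted 1:100 into galactose -URA medium, pH 6.0.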
Numbers without * were called inactive; ? = inconclusive; . = no result given. Unless noted, calls come from the whole dose curve; as a rule, active = well fitted curve in the direction sought with a large enough effect; inconclusive = small, poorly fitted or top-dose-only effect, or another doubt; inactive = no such curve, though single readings can be large; an effect the other way counts as inactive or inconclusive.

SMILES	Cycloheximide cs	Pf growth 96h	Shiga toxin inh	Sm TGR inh	Pf growth 48h	NS1 function inh
O=C(Nc1ccc(N2CCN(C(=O)c3ccc(Cl)cc3)CC2)cc1)c1cc2ccccc2o1	-2	5.9µM*	22	-18%	.	2%
CN(C)CCCNC(=S)Nc1ccc(Br)cc1	1	30%	20	-12%	-11%	1%
COc1ccc(C(=O)Nc2ccccc2N2CCN(C(=O)c3ccccc3)CC2)cc1Br	-1	?	-7	-9%	2.1µM*	-17%
CC1CCCN(C2=NC(=O)/C(=C/c3cn(-c4ccccc4)nc3-c3cccc(S(=O)(=O)N(C)C)c3)S2)C1 (stereo not given)	-3	1.7µM*	-7	3%	?	4%
CC(=O)c1cccc(NC(=O)c2c(-c3c(F)cccc3Cl)noc2C)c1	.	32%	.	2%	17%	.
COc1ccc(NC(=O)CO/N=C(\C)c2cccs2)cc1	13	17%	-6	-14%	-17%	.
Cc1ccc(NC(=O)/C(=C\c2ccc3c(c2)OCO3)NC(=O)c2ccco2)cc1	10	3%	15	-5%	-2%	5%
CCOc1ccc2nc(SCC(=O)N3c4ccccc4Sc4ccccc43)sc2c1	-3	-11%	-10	-7%	3%	-1%
CC(C)(C)c1ccccc1NC(=O)c1cnn2c(C(F)F)cc(-c3ccccc3)nc12	.	.	.	-1%	.	.
O=C(CCO)c1ccc(O)cc1	-3	45%	-12	18µM*	8%	0%
Nc1n[nH]c(-c2ccc(F)cc2)n1	8	-7%	13	8%	19%	5%
CCn1c(SCC(=O)N2CCCC2)nnc1-c1ccc(S(=O)(=O)N2CCCCCC2)cc1	2	?	-7	2%	9.3µM*	-10%
Oc1ccc(/C=N/N(c2ccccc2)c2ccccc2)cc1O	7	-93%	-22	4%	?	-1%
COc1cc(/C=C2\SC(=Nc3ccc(N4CCOCC4)cc3)N(C)C2=O)ccc1OC(C)C(=O)O (stereo not given)	-2	?	-11	1%	?	12%
O=C(Nc1ccc(F)cc1)N1CCC(c2nc3c(nnn3Cc3cccc(Cl)c3)c(=O)[nH]2)CC1	-3	319%	-6	0%	?	16%
COc1ccc(NC(=S)c2ccncc2)cc1	-2	10µM*	8	0%	14%	7%
COc1ccc(C(=O)NN)cc1	24*	69%	59	-6%	48%	-1%
Cc1ccc(-c2nc(C#N)c(NCc3ccco3)o2)cc1	54*	12µM*	89*	-2%	84%	-1%
CCOC(=O)c1c(-c2ccc(C)o2)csc1NC(=S)NC(=O)c1ccc(F)cc1	-1	7.4µM*	-17	-13%	8.3µM*	6%
Oc1ccccc1C1=Nc2ccccc2N=C(c2ccco2)C1	13*	6%	24	?	-4%	-4%
O=C(Nc1nnc(-c2ccccc2)o1)C1CCCN1S(=O)(=O)c1cccs1 (stereo not given)	.	7%	.	8%	-20%	.
CC(=O)c1c(C)[nH]c(C(=O)NCCc2ccc(Cl)cc2)c1C	16*	2%	36	1%	0%	-5%
COC(=O)C1=C(c2ccccc2)c2ccccc2S(=O)(=O)N1CC(=O)Nc1ccc(OC)cc1OC	.	.	.	1%	.	.
CC(C)(C)c1ccc(C(=O)CCCN2CCC(OC(c3ccccc3)c3ccccc3)CC2)cc1	.	7.6µM*	.	.	9.5µM*	.
Cc1ccc(NC(=O)CCC(=O)N2CCSc3ccccc32)cc1Cl	.	.	.	7%	.	.
SMILES	Cycloheximide cs	Pf growth 96h	Shiga toxin inh	Sm TGR inh	Pf growth 48h	NS1 function inh
CCN1C(=O)/C(=C/c2nc3ccccc3c(=O)n2-c2ccc(C)cc2)c2ccccc21	16	?	10	4%	?	8%
COc1ccccc1NC(=O)C(=O)N(c1cccnc1)C(C(=O)NC(C)(C)C)c1ccccc1F (stereo not given)	-2	21%	-6	2%	?	2%
N#C/C(=C\c1ccc(OCc2ccccc2)cc1)C(=O)Nc1nc2c(s1)CCN(Cc1ccccc1)C2	20*	?	4	-7%	8.3µM*	-20%
CCN(CC)S(=O)(=O)c1ccc2oc(SCC(=O)NC3CC3)nc2c1	2	22%	-11	-15%	11%	5%
C[C@H](NC(=O)c1nc[nH]c1C(=O)N1CCc2ccccc2C1)C(=O)OCc1ccccc1	-5	22%	-8	-8%	39%	-1%
COc1cc2c(cc1OC)CN(CC(=O)Nc1ccc(C)c(C)c1)CC2	-2	?	-5	-7%	?	-5%
COc1cc(NC(=O)CCS(=O)(=O)c2nc(-c3cccs3)cc(C(F)(F)F)n2)cc(OC)c1OC	.	0%	.	?	?	.
CCOc1ccc(S(=O)(=O)N2CCCC(C(=O)NCC3CCCO3)C2)cc1Cl (stereo not given)	.	?	.	-15%	9%	.
O=S(=O)(/C=C/c1ccccc1)Nc1ccc(F)cc1	-2	17%	-21	4%	19%	-3%
COc1ccc(-c2nc3n(c(=O)c2C#N)CCS3)cc1OC	-1	35%	-17	-4%	29%	6%
CCOc1ccccc1/C=C(/NC(=O)c1ccccc1)C(=O)NC(C)c1ccccc1 (stereo not given)	6	10µM*	-10	2%	5%	-4%
CC12CCC(=O)N1C(C(=O)Nc1ccccc1F)CS2 (stereo not given)	.	2%	.	-2%	1%	.
S=C(c1ccc(-c2ccccc2Cl)o1)N1CCOCC1	24*	.	93*	0%	129%	-92%
COc1ccc2c(c1)C(c1ccc(C)o1)=NNC(c1cccnc1)=N2	1	?	12	1%	?	4%
Cc1cccc(-n2c(SCC(=O)Nc3ccc(C)c(C)c3)nc3n[nH]c(C)c3c2=N)c1	.	.	.	-1%	.	.
CCCC(=O)N1CCN(c2ccc([N+](=O)[O-])c(NC(C)c3ccccc3)c2)CC1 (stereo not given)	-6	9.3µM*	-20	8%	12µM*	-57%
COc1cc(-c2nc3n(c(=O)c2C#N)CCS3)cc(OC)c1OC	-3	0.66µM*	-16	1%	?	12%
COc1ccccc1NC(=O)c1[nH]c(C)c(C(C)=O)c1C	-2	12%	18	?	.	-12%
c1cncc(-c2noc(CC3CCCCC3)n2)c1	41*	.	55*	5%	6%	-7%
C/C(=N\NC(=O)c1ccccc1)c1ccccc1Br	58*	61%	67*	-2%	51%	-1%
O=C(Nc1ccc(F)cc1F)C1CCN(S(=O)(=O)c2cccnc2)CC1	-2	39%	-3	-29%	-3%	-1%
N#Cc1ccc(OCc2nnc(SCC(=O)N3CCCc4ccccc43)n2-c2ccccc2)cc1	0	3.3µM*	-12	0%	15µM*	0%
Cc1cc(S(=O)(=O)Nc2cccc(C(=O)O)c2)c(C)c(S(=O)(=O)c2ccccc2)c1	.	.	.	2%	.	.
COc1ccc(N2CCN(c3nc4c(c(=O)[nH]c(=O)n4C)n3Cc3cccc(C)c3)CC2)cc1	-1	48%	10	0%	10µM*	-34%
COCCNc1ccc2cc(S(=O)(=O)N3CCCCC3)ccc2n1	.	.	.	3%	.	.
CN(C)C(=O)c1ccc(Nc2nc(-c3cccs3)nc3ccccc23)cc1	6	10µM*	24	4%	10µM*	-5%

Source: PubChem (National Center for Advancing Translational Sciences (NCATS))
